Assay results published in ChEMBL document CHEMBL2218924, “A broad activity screen in support of a chemogenomic map for kinase signalling research and drug discovery” (Biochem J, 2013).

Tests used:
[1] = biological target: Mitogen-activated protein kinase 11 (Homo sapiens) (UniProt Q15759); conditions: at 1 µM
[2] = biological target: Mitogen-activated protein kinase 11 (Homo sapiens) (UniProt Q15759); conditions: at 10 µM
[3] = biological target: T1, Mitogen-activated protein kinase 13 (Homo sapiens) (UniProt O15264); conditions: at 1 µM
T1 sequence (whole entry): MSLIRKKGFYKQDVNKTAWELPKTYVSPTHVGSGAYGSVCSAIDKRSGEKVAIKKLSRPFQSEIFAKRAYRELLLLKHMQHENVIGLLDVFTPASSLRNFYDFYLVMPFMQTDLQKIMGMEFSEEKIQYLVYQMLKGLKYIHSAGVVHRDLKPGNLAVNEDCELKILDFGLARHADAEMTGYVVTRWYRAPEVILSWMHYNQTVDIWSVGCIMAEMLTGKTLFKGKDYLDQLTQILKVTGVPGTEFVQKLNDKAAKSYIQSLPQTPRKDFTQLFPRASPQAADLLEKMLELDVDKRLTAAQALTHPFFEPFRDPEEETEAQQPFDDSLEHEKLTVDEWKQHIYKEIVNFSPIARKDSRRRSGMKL

[4] = biological target: T1, Mitogen-activated protein kinase 13 (Homo sapiens); conditions: at 10 µM
[5] = biological target: T2, Serine/threonine-protein kinase Sgk1 (Homo sapiens) (UniProt O00141); conditions: at 1 µM
T2 sequence (whole entry): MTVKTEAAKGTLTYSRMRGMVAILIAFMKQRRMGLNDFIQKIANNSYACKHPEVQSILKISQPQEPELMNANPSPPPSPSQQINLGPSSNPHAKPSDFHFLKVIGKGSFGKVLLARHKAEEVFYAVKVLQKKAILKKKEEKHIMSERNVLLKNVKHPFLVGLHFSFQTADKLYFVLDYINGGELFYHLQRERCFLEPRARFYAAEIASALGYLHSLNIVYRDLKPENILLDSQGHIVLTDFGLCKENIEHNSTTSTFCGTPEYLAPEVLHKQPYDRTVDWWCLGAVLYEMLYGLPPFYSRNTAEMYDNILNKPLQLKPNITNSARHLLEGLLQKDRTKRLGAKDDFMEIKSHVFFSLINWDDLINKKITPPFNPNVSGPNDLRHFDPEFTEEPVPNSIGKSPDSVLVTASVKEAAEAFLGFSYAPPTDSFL

[6] = biological target: T2, Serine/threonine-protein kinase Sgk1 (Homo sapiens); conditions: at 10 µM
[7] = biological target: T3, Serine/threonine-protein kinase Sgk2 (Homo sapiens) (UniProt Q9HBY8); conditions: at 1 µM
T3 sequence (whole entry): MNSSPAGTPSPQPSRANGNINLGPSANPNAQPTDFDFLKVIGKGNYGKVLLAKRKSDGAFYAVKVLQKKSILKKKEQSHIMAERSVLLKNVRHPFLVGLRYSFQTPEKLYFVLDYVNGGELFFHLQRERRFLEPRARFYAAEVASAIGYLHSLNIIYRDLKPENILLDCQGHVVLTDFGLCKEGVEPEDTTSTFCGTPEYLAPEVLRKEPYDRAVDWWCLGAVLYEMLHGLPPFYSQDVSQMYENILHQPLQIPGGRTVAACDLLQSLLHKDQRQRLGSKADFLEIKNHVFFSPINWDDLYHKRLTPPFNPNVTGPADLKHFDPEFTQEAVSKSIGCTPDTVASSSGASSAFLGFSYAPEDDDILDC

[8] = biological target: T3, Serine/threonine-protein kinase Sgk2 (Homo sapiens); conditions: at 10 µM
[9] = biological target: T4, Serine/threonine-protein kinase Sgk3 (Homo sapiens) (UniProt Q96BR1); conditions: at 10 µM
T4 sequence (whole entry): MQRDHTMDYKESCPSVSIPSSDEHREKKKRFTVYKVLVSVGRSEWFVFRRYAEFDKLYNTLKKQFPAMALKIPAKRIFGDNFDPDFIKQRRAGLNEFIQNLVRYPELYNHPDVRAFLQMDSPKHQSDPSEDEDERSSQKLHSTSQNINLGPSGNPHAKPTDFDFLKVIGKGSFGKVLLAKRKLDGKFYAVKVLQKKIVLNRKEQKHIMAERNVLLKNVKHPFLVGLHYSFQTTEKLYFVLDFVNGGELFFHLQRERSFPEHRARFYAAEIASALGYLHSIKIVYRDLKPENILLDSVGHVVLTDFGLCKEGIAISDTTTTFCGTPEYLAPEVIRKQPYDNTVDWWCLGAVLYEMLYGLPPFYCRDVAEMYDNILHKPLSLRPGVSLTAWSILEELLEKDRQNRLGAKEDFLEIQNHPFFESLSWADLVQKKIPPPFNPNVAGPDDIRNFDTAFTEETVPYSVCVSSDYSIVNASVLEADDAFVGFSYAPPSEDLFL

[10] = biological target: Serine/threonine-protein kinase SIK1 (Homo sapiens) (UniProt P57059); conditions: at 1 µM
Sequence of Serine/threonine-protein kinase SIK1 (Homo sapiens) (P57059 whole entry): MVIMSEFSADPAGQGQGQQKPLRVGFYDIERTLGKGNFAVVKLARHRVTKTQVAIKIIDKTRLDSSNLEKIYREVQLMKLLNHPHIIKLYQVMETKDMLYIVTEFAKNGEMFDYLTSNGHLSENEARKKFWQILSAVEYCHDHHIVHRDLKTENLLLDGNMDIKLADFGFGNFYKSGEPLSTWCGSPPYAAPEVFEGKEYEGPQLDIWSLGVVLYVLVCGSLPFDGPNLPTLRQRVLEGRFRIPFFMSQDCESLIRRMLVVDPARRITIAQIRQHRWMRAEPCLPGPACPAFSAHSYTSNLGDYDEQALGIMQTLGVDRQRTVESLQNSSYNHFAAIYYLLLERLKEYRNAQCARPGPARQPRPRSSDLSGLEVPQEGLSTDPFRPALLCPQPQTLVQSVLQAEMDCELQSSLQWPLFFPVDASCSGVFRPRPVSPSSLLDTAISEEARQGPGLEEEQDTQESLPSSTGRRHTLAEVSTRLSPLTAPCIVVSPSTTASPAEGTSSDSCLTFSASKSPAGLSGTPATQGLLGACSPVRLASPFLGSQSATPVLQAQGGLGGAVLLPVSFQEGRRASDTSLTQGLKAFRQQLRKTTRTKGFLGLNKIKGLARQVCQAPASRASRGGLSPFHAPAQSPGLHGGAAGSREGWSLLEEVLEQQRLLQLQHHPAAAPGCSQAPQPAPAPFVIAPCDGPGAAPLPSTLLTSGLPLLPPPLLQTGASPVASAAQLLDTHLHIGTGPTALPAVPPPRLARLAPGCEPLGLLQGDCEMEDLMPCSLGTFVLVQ

[11] = biological target: Serine/threonine-protein kinase SIK1 (Homo sapiens) (UniProt P57059); conditions: at 10 µM
[12] = biological target: SRSF protein kinase 1 (Homo sapiens) (UniProt Q96SB4); conditions: at 1 µM
Sequence of SRSF protein kinase 1 (Homo sapiens) (Q96SB4 whole entry): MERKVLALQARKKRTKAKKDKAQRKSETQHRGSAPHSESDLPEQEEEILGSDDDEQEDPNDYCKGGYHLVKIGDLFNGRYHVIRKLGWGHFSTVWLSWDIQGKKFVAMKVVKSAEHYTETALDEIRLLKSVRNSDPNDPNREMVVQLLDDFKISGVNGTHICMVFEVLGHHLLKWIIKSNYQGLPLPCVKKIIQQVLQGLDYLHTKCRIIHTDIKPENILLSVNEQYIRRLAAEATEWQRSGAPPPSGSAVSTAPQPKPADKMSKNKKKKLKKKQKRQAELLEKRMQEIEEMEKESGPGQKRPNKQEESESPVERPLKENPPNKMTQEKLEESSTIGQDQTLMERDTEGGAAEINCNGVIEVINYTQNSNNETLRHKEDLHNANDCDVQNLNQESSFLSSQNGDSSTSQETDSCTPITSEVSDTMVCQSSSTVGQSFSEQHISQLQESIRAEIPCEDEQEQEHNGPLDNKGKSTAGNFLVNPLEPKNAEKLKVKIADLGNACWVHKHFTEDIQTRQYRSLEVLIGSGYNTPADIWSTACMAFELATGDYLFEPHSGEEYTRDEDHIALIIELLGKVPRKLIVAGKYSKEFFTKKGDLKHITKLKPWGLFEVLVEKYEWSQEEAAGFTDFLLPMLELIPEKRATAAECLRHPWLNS

[13] = biological target: SRSF protein kinase 1 (Homo sapiens) (UniProt Q96SB4); conditions: at 10 µM
[14] = biological target: SRSF protein kinase 2 (Homo sapiens) (UniProt P78362); conditions: at 1 µM
Sequence of SRSF protein kinase 2 (Homo sapiens) (P78362 whole entry, looked up): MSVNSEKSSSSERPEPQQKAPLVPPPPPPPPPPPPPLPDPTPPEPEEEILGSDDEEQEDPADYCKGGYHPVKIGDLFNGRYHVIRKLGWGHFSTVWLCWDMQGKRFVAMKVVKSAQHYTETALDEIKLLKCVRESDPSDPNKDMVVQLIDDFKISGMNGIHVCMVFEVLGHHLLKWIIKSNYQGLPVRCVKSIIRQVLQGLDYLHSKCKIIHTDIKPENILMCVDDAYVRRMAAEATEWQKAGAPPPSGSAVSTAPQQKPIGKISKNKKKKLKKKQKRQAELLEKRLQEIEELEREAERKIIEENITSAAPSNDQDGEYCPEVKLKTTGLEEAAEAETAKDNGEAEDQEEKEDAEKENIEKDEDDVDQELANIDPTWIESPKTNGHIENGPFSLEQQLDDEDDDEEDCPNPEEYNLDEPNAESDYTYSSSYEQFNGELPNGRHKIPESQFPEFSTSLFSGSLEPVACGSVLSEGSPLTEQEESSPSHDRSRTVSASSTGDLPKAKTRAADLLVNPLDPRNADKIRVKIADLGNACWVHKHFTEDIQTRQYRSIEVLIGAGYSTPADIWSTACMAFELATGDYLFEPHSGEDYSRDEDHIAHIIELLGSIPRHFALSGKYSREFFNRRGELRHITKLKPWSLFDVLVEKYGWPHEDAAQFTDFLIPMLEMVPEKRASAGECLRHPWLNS

[15] = biological target: SRSF protein kinase 2 (Homo sapiens) (UniProt P78362); conditions: at 10 µM
[16] = biological target: Serine/threonine-protein kinase 33 (Homo sapiens) (UniProt Q9BYT3); conditions: at 1 µM
Sequence of Serine/threonine-protein kinase 33 (Homo sapiens) (Q9BYT3 whole entry, looked up): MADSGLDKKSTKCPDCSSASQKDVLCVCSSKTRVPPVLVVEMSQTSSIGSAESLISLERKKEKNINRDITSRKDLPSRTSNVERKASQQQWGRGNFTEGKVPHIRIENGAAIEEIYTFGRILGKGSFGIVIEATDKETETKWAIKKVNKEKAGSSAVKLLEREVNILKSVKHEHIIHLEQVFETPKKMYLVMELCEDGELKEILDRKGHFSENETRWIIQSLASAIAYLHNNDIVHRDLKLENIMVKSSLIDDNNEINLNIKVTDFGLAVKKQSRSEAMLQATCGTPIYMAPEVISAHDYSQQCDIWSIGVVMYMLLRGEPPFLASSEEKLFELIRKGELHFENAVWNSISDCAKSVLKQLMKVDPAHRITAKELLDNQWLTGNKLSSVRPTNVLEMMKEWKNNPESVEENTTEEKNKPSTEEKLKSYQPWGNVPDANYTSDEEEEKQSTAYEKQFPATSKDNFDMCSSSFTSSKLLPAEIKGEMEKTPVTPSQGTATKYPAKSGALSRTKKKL

[17] = biological target: Serine/threonine-protein kinase 33 (Homo sapiens) (UniProt Q9BYT3); conditions: at 10 µM
[18] = biological target: Serine/threonine-protein kinase PLK2 (Homo sapiens) (UniProt Q9NYY3); conditions: at 1 µM
Sequence of Serine/threonine-protein kinase PLK2 (Homo sapiens) (Q9NYY3 whole entry, looked up): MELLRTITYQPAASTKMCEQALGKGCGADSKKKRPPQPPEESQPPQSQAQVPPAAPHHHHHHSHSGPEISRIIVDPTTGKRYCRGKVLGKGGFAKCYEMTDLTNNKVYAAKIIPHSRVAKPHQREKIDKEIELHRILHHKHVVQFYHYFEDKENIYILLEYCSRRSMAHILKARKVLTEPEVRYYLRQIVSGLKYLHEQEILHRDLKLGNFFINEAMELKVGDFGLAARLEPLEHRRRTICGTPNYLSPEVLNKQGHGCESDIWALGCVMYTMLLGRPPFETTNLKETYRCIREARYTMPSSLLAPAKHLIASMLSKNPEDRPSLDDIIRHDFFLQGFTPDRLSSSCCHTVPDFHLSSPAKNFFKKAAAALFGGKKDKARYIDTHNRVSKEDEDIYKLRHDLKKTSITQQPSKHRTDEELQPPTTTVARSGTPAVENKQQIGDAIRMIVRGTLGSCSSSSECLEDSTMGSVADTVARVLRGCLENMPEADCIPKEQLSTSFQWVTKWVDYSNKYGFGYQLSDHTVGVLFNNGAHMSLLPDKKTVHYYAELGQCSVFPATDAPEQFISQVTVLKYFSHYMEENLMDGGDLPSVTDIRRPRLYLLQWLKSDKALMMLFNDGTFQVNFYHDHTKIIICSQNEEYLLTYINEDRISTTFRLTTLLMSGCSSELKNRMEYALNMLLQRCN

[19] = biological target: Serine/threonine-protein kinase PLK2 (Homo sapiens) (UniProt Q9NYY3); conditions: at 10 µM
[20] = biological target: Tyrosine-protein kinase SYK (Homo sapiens) (UniProt P43405); conditions: at 1 µM

Sequence of Mitogen-activated protein kinase 11 (Homo sapiens) (Q15759 whole entry): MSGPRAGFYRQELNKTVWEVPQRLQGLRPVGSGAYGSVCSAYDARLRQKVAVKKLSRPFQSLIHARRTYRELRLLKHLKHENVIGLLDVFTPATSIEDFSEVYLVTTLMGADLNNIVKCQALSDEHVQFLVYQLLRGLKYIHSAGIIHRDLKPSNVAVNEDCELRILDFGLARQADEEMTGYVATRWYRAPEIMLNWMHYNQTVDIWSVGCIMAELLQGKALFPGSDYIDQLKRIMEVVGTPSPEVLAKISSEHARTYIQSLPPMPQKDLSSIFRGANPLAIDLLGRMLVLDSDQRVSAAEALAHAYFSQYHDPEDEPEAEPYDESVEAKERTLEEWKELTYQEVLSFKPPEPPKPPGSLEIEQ

| Structure (SMILES) | residual activity [1] [%] | residual activity [2] [%] | residual activity [3] [%] | residual activity [4] [%] | residual activity [5] [%] | residual activity [6] [%] | residual activity [7] [%] | residual activity [8] [%] | residual activity [9] [%] | residual activity [10] [%] | residual activity [11] [%] | residual activity [12] [%] | residual activity [13] [%] | residual activity [14] [%] | residual activity [15] [%] | residual activity [16] [%] | residual activity [17] [%] | residual activity [18] [%] | residual activity [19] [%] | residual activity [20] [%] |
| --- | --- | --- | --- | --- | --- | --- | --- | --- | --- | --- | --- | --- | --- | --- | --- | --- | --- | --- | --- | --- |
| COc1ccc(C(=O)Nc2sc3c(c2C(N)=O)CCCC3)cc1OC | 96 | 105 | 100 | 91 | 85 | 109 | 99 | 52 | 90 | 91 | 91 | 84 | 95 | 89 | 89 | 91 | 97 | 98 | 97 | 126 |
| N#C/C(=C(\N)Sc1ccc(N)cc1)c1ccccc1C(F)(F)F | 104 | 101 | 95 | 90 | 81 | 98 | 100 | 117 | 93 | 104 | 85 | 99 | 99 | 108 | 82 | 92 | 93 | 100 | 98 | 73 |
| CCN(CC)CCCCN1c2ccccc2Oc2ccc(Cl)cc21 | 106 | 101 | 111 | 99 | 135 | 80 | 104 | 102 | 105 | 114 | 59 | 101 | 117 | 104 | 82 | 107 | 109 | 109 | 104 | 137 |
| Oc1c2ccccc2c2c3c(cccc13)N=N2 | 88 | 79 | 96 | 73 | 60 | 24 | 71 | 33 | 58 | 96 | 48 | 98 | 87 | 97 | 57 | 61 | 16 | 85 | 61 |  |
| O=C1NC(=O)/C(=C\c2ccc3nccnc3c2)S1 | 95 | 102 | 93 | 50 | 118 | 73 | 103 | 75 | 93 | 74 | 83 | 99 | 49 | 96 | 58 | 86 | 53 | 94 | 73 | 104 |
| O=[N+]([O-])c1ccc(-c2nc(-c3ccc(F)cc3)c(-c3ccncc3)[nH]2)cc1 | 5 | 3 | 102 | 99 | 81 | 104 | 120 | 94 | 95 | 130 | 106 | 109 | 109 | 98 | 85 | 104 | 101 | 103 | 104 | 118 |
| Oc1ccc(Nc2nc(-c3ccc(Cl)cc3)cs2)cc1 | 113 | 105 | 111 | 106 | 123 | 203 | 114 | 107 | 134 | 101 | 111 | 105 | 111 | 116 | 87 | 105 | 100 | 110 | 100 | 117 |
| Ic1cccc(CSc2nnc(-c3ccncc3)o2)c1 | 102 | 92 | 104 | 94 | 71 | 64 | 84 | 78 | 81 | 92 | 100 | 97 | 102 | 88 | 79 | 86 | 80 | 97 | 97 | 98 |
| Nc1nc(Nc2ccc(S(N)(=O)=O)cc2)nn1C(=S)Nc1c(F)cccc1F | 56 | 24 | 43 | 46 | 53 | 16 | 36 | 6 | 40 | -2 | -2 | -2 | 7 | 3 | -3 | 77 | 26 | 71 | 26 | 16 |
| NC(=O)c1ccc2[nH]c(-c3ccc(Oc4ccc(Cl)cc4)cc3)nc2c1 | 99 | 101 | 105 | 101 | 90 | 174 | 112 | 104 | 103 | 108 | 107 | 94 | 64 | 81 | 76 | 96 | 85 | 90 | 93 | 109 |
| CO[C@H]1[C@@H](OC)C[C@H](C)[C@@H](OC)C2=CC(=O)C=C(NC(=O)/C(C)=C/C=C/[C@H](OC)[C@@H](OC(N)=O)/C(C)=C/[C@@H]1C)C2=O | 98 | 102 | 89 | 96 | 98 | 78 | 97 | 76 | 93 | 82 | 54 | 104 | 102 | 104 | 91 | 98 | 98 | 100 | 91 | 110 |
| CC(C)n1cnc2c(NCc3ccccc3)nc(NCCCO)nc21 | 100 | 109 | 76 | 90 | 97 | 105 | 79 | 67 | 76 | 116 | 100 | 78 | 37 | 93 | 37 | 93 | 71 | 94 | 88 | 103 |
| CCC(=O)Nc1ccc2ncnc(Nc3cccc(Br)c3)c2c1 | 91 | 88 | 100 | 102 | 107 | 114 | 105 | 77 | 95 | 68 | 13 | 102 | 98 | 89 | 74 | 91 | 98 | 104 | 98 | 125 |
| O=C(Nc1cccc(Nc2nccc(Nc3cccc(C(F)(F)F)c3)n2)c1)C1CC1 | 103 | 88 | 107 | 95 | 84 | 66 | 108 | 89 | 78 | 58 | 50 | 107 | 87 | 96 | 90 | 102 | 89 | 102 | 73 | 79 |
